An excerpt weighted towards active compounds, which were near 8.1% of everything screened.
ELG1 DNA repair – inhibitors of ELG1-dependent DNA repair in HEK293T cells. Potency, µM (highest dose often 46.1 µM), usual class: inhibitors. HEK293T ELG1-luciferase reporter, luminescence, 16 h; DNA damage induced by 5-fluorouridine. actives 2.3% (n = 330,000). AID 504467; note: nearly all actives have a fitted effect of over 55% in size
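Cells (2,000 per well) received 5-fluorouridine plus test compound or DMSO and were incubated 16 hr at 37 °C, 5% CO2. Luciferase activity was read by luminescence 30 min after ONE-Glo addition; signal suppression marked inhibition of damage-induced ELG1 function.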
SW480 rereplic – inducers of DNA re-replication in SW480 colon cancer cells; actives 1.8% (n = 340,000); SW480 DNA re-replication, Hoechst DNA content imaging, 48 h; Potency, µM (series often up to 46.1 µM), most hits filed as activators; AID 624297; note: nearly all actives have a fitted effect of over 55% in size
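Image-based DNA-content assay: after two days of treatment, nuclei were labelled with the DNA dye Hoechst and imaged, and hits were compounds raising the count of nuclei showing high fluorescence intensity.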
KB-3-1 cytotox – kills parental KB-3-1 adenocarcinoma cells | KB-3-1 viability, CellTiter-Glo ATP luminescence, 72 h | Potency, µM (series often up to 46.1 µM), most hits filed as cytotoxic | actives 1.4% (n = 400,000) | AID 1347075; note: nearly all actives have a fitted effect of over 60% in size
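Using CellTiter-Glo luminescence, growth of non-resistant KB-3-1 adenocarcinoma cells is assessed 72 h after pin-tool compound addition at 37 °C. Normalized responses across the concentration series yield fitted curves.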
MCF10A rereplic – induces DNA re-replication in MCF 10a normal breast cells; MCF 10A DNA re-replication, Hoechst nuclear intensity, 48 h; Potency, µM (doses to about 46.1 µM), actives largely listed as activators; actives 2.9% (n = 350,000); note: nearly all actives have a fitted effect of over 50% in size
KB-V1 cytotox – kills drug-selected multidrug resistant KB-V1 cells. AID 1347076. Potency, µM (series often up to 46.1 µM), hits mostly cytotoxic. actives 3.4% (n = 400,000). KB-V1 MDR cells viability, CellTiter-Glo, 72 h; note: nearly all actives have a fitted effect of over 60% in size
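In this primary screen, KB-V1 cells overexpressing P-gp are incubated with library compounds (lowest to highest concentration) for 72 h at 37 degrees C before a luminescent ATP viability read.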
Of the large screens only hits and unclear results are named; the others gave an inactive call. Calls come from the whole dose curve; as a rule, active = well fitted curve in the direction sought with a large enough effect; inconclusive = small, poorly fitted or top-dose-only effect, or another doubt; inactive = no such curve, though single readings can be large; an effect the other way counts as inactive or inconclusive.

C=C1C(=O)O[C@@H]2C[C@@H](C)[C@@H]3C4OC4C(=O)[C@@]3(C)[C@@H](O)[C@H]12 (some centres not stated)	ELG1 DNA repair inconclusive, SW480 rereplic inconclusive, MCF10A rereplic inconclusive
COc1cccc(-n2c(-c3ccoc3)nc3ccccc3c2=O)c1	ELG1 DNA repair inconclusive, KB-V1 cytotox 15µM
CCN(C(=O)CSc1ncccc1C(=O)Oc1cccc([N+](=O)[O-])c1)c1cccc(C)c1	MCF10A rereplic inconclusive
COc1ccc(CCNC(=O)N2c3ccccc3Sc3ccccc32)cc1	KB-3-1 cytotox inconclusive, MCF10A rereplic 16µM, KB-V1 cytotox inconclusive (no result: ELG1 DNA repair)
CCCCCn1c(=O)c(C(=O)Nc2nc(CC(=O)OCC)cs2)c(O)c2ccccc21	ELG1 DNA repair inconclusive, KB-V1 cytotox 6.5µM
Cc1cccc(-c2nc3ccc(C(=O)N4CCC5(CC4)OCCO5)cc3nc2-c2cccc(C)c2)c1	ELG1 DNA repair inconclusive, SW480 rereplic inconclusive, KB-3-1 cytotox inconclusive, MCF10A rereplic inconclusive
O=C1NC(=O)N(c2ccccc2)C(=O)/C1=C/C=C/c1ccco1	SW480 rereplic 15µM, KB-3-1 cytotox inconclusive, MCF10A rereplic inconclusive, KB-V1 cytotox inconclusive
CN1C[C@H](CNC(=O)OCc2ccccc2)C[C@@H]2c3cccc4c3c(cn4C)C[C@H]21	SW480 rereplic 23µM, MCF10A rereplic 23µM
CC1CCC(C(C)C)C(OC(=O)Cn2c(COc3ccccc3)[n+](C)c3ccccc32)C1 (configuration not stated)	ELG1 DNA repair inconclusive, KB-3-1 cytotox 23µM, MCF10A rereplic inconclusive
Cc1nc2cc(C(F)(F)F)ccc2n1C1CCN(Cc2nnnn2Cc2ccc3c(c2)OCO3)CC1	ELG1 DNA repair 6.5µM, KB-3-1 cytotox inconclusive, MCF10A rereplic inconclusive, KB-V1 cytotox 18µM
C=C1C(=O)O[C@H]2C[C@@H](C)[C@@H]3C=CC(=O)[C@@]3(C)C[C@H]12	ELG1 DNA repair inconclusive, SW480 rereplic inconclusive, KB-3-1 cytotox inconclusive, MCF10A rereplic 2.9µM, KB-V1 cytotox inconclusive
CCN(CC)C(=O)c1ccc(NC(=O)CCn2nc(-c3ccc(Cl)cc3)c3ccccc3c2=O)cc1	none (no result: ELG1 DNA repair, SW480 rereplic, MCF10A rereplic)
CCOC(=O)[C@]12Cc3cc(Cl)ccc3[C@H]1N(C)C(=O)c1cc(OC)ccc12	KB-3-1 cytotox 2.6µM, KB-V1 cytotox 4.1µM (no result: ELG1 DNA repair, SW480 rereplic, MCF10A rereplic)
CCOC(=O)[C@]12Cc3ccc(C)cc3[C@H]1N(C1CCCCC1)C(=O)c1ccccc12	KB-3-1 cytotox 1.2µM, KB-V1 cytotox 2.3µM (no result: ELG1 DNA repair, SW480 rereplic, MCF10A rereplic)
COc1cc(/C=C/c2nc3ccccc3c(=O)n2-c2ccc(O)cc2)ccc1O	ELG1 DNA repair 16µM, SW480 rereplic inconclusive, KB-3-1 cytotox inconclusive, MCF10A rereplic 21µM, KB-V1 cytotox inconclusive
CCOc1ccc2nc(NC(=O)c3cccn(Cc4ccccc4)c3=O)sc2c1	none (no result: ELG1 DNA repair, SW480 rereplic, MCF10A rereplic)
CN1C(=O)C(=Cc2sc(=O)n(-c3ccccc3)c2N(C)C)C(=O)N(C)C1=O	ELG1 DNA repair inconclusive, KB-3-1 cytotox inconclusive, MCF10A rereplic 18µM
COc1cc([N+](=O)[O-])c2ncccc2c1[N+](=O)[O-]	KB-3-1 cytotox inconclusive, KB-V1 cytotox 16µM (no result: ELG1 DNA repair, SW480 rereplic, MCF10A rereplic)
O=[N+]([O-])c1ccc(C2[C@H]3C(c4ccccc4)=NC4(CCCC4)N23)cc1 (some centres not stated)	none
O=C(NCc1cccnc1)Nc1ccccc1Cl	KB-V1 cytotox inconclusive
Cc1ccc(C2=NC(C)(C)N3C2C3c2ccc([N+](=O)[O-])cc2)cc1 (configuration not stated)	KB-3-1 cytotox inconclusive, KB-V1 cytotox 18µM
CCOC(=O)N1CCN(C(=O)C(CC(C)C)NS(=O)(=O)c2ccc3c(c2)oc(=O)n3C)CC1 (configuration not stated)	MCF10A rereplic inconclusive
C[C@@H]1O[C@@H](O[C@@H]2C=C3CC[C@@H]4[C@@H](CC[C@]5(C)[C@H](c6ccc(=O)oc6)CC[C@@]45O)[C@@]3(C)CC2)[C@H](O)[C@H](O)[C@H]1O	KB-3-1 cytotox 0.012µM, KB-V1 cytotox 0.92µM (no result: ELG1 DNA repair, SW480 rereplic, MCF10A rereplic)
CCCCCN1C(=O)c2cc(OC)ccc2[C@@]2(C(=O)OCC)Cc3cc(OC)ccc3[C@@H]12	KB-3-1 cytotox 5.8µM, KB-V1 cytotox 23µM (no result: ELG1 DNA repair, SW480 rereplic, MCF10A rereplic)
CC[C@@]1(C(=O)OC)N[C@H](CN(C)C(=O)Nc2ccc(OC)cc2)[C@@H]2C(=O)N(Cc3ccccc3)C(=O)[C@@H]21	ELG1 DNA repair inconclusive
Cc1cccc(N2CCN(C(=O)C34CC5CC(CC(C5)C3)C4)CC2)c1C	MCF10A rereplic inconclusive
Cc1cc(C(=O)O)oc(=O)c1	none
Cc1cc(OCC(=O)N2CCN(CCc3ccncc3)CC2)cc(C)c1Cl	none (no result: ELG1 DNA repair, SW480 rereplic, MCF10A rereplic)
CCOC(=O)[C@]12Cc3cc(OC)ccc3[C@H]1N(C)C(=O)c1cc(OC)ccc12	KB-3-1 cytotox 3.7µM, KB-V1 cytotox inconclusive (no result: ELG1 DNA repair, SW480 rereplic, MCF10A rereplic)
CC(=O)N(C1=NCCCS1)c1ccccc1Cl	MCF10A rereplic 0.58µM
COc1cccc(-c2sc3ccccc3c2-c2ccc(OCCN3CCOCC3)cc2)c1	KB-3-1 cytotox inconclusive
CCOC(=O)[C@]12Cc3ccc(C)cc3[C@H]1N(C1CCCCC1)C(=O)c1cc(OC)ccc12	KB-3-1 cytotox inconclusive, KB-V1 cytotox 4.6µM (no result: ELG1 DNA repair, SW480 rereplic, MCF10A rereplic)
CCc1ccc(OCC(=O)N2CCN(Cc3ccc4c(c3)OCO4)CC2)cc1	MCF10A rereplic inconclusive, KB-V1 cytotox inconclusive
C[C@]12CC[C@H](O)C[C@H]1CCC1C2CC[C@]2(C)[C@@H](c3ccc(=O)oc3)C[C@H]3O[C@]132 (some centres not stated)	SW480 rereplic inconclusive, KB-3-1 cytotox inconclusive, MCF10A rereplic 13µM, KB-V1 cytotox inconclusive (no result: ELG1 DNA repair)
COc1ccc(S(=O)(=O)Nc2ccc3c(c2)CC(=O)N([C@@H](C)CO)C[C@H](C)[C@@H](CN(C)S(=O)(=O)c2ccc(F)cc2)O3)cc1	SW480 rereplic inconclusive
CN1c2ccccc2C(NCCCCCCC(=O)O)c2ccc(Cl)cc2S1(=O)=O (configuration not stated)	none (no result: ELG1 DNA repair, KB-3-1 cytotox, KB-V1 cytotox)
CC(C)NCC(O)c1ccc(C2CCCC2)cc1 (configuration not stated)	KB-V1 cytotox 23µM
Cc1ccc(-c2csc(NC(CO)c3nc4ccccc4n3CCOCCO)n2)cc1 (configuration not stated)	MCF10A rereplic inconclusive (no result: ELG1 DNA repair)
COc1cccc(CNCCc2cccc(F)c2)c1OC	ELG1 DNA repair inconclusive
Cc1cc(S(=O)(=O)NCC(C)C)ccc1OCC(=O)N1CCN(Cc2ccccc2)CC1	ELG1 DNA repair inconclusive, SW480 rereplic inconclusive
C[C@]12CCC(=O)C[C@H]1CC[C@@H]1[C@@H]2CC[C@]2(C)[C@@H](O)CC[C@@H]12	none (no result: SW480 rereplic, KB-3-1 cytotox, MCF10A rereplic, KB-V1 cytotox)
COc1ccccc1CC(=O)Nc1ccc2c(c1)OC1(CCCC1)O2	ELG1 DNA repair inconclusive, SW480 rereplic inconclusive
CC1(C)c2[nH]c3ccccc3c2C[C@@H]2C(=O)N(Cc3ccccc3F)C(=O)N21	KB-3-1 cytotox inconclusive, MCF10A rereplic inconclusive, KB-V1 cytotox inconclusive (no result: ELG1 DNA repair)
